Pf growth 96h: Primary qHTS for delayed death inhibitors of the malarial parasite plastid, 96 hour incubation | P. falciparum luciferase reporter growth, 96 h | Potency, µM (series often up to 28.7 µM), without a hit: at the highest dose activity change, negative = inhibition, hits mostly inhibitors | 320,000 compounds, 6.9% hits; active means well fitted inhibition curve with a large enough effect; inconclusive means small, poorly fitted or top-dose-only effect, or another doubt; inactive means no such curve, though single readings can be large or run the other way; further: potency means the concentration at half of the fitted maximal effect; on the % scale 0 is the no-effect control and ±100 the full control effect
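Two-generation exposure (96 h) targets delayed-death phenotype. Reporter parasites carrying integrated firefly luciferase, in red cells at 2% hematocrit and 0.05% parasitemia final, kept at 37 C, 5% CO2; luminescence loss indicates inhibition.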
RE007 growth inh: qHTS Assay for Inhibitors of the HIV-1 protein Vpr. S. pombe RE007 Vpr strain, BacTiter-Glo ATP luminescence, 24 h. Potency, µM (series often up to 92.2 µM), inactives show at the top dose activity change, negative = less growth, most hits filed as inhibitors. 360,000 compounds, 0.21% hits; active means well fitted falling curve with a large enough effect; inconclusive means small, poorly fitted or top-dose-only effect; inactive means no such curve, though single readings can be large or run the other way; further: potency means the concentration at half of the fitted maximal effect; on the % scale 0 is the no-effect control and ±100 the full control effect; nearly all actives have a fitted effect of over 50% in size
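Fission yeast strain RE007, carrying one chromosomally integrated HIV-1 vpr copy, was seeded at OD 0.01 in PMG+AL medium with 23 nL pinned compound. After 24 h at 30 °C and 99% humidity, viability was read by BacTiter-Glo luminescence.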
Pf growth 48h: Primary qHTS for delayed death inhibitors of the malarial parasite plastid, 48 hour incubation; P. falciparum luciferase growth in erythrocytes, 48 h; Potency, µM (highest dose often 28.7 µM), for the others: at the top dose activity change, negative = inhibition, usual class: inhibitors; 310,000 compounds, 5.9% hits; AID 504832, 2011; active means well fitted inhibition curve with a large enough effect; inconclusive means small, poorly fitted or top-dose-only effect, or another doubt; inactive means no such curve, though single readings can be large or run the other way; further: potency means the concentration at half of the fitted maximal effect; on the % scale 0 is the no-effect control and ±100 the full control effect
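Erythrocytes infected with P. falciparum carrying an integrated firefly luciferase reporter (2% hematocrit, 0.1% parasitemia final) were exposed to compounds in RPMI 1640 with 0.5% Albumax at 37 C, 5% CO2. Growth inhibition was scored as reduced luminescence.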
SARS PLP yeast: qHTS of Yeast-based Assay for SARS-CoV PLP | Potency, µM (highest dose often 32.9 µM), without a hit: at the top dose activity, positive = growth rescue, hits mostly activators | S. cerevisiae expressing SARS-CoV PLpro, growth rescue | 330,000 compounds, 0.19% hits; further: potency means the concentration at half of the fitted maximal effect; 0% is about no effect; nearly all actives have a fitted effect of over 55% in size
NS1 inh: qHTS Assay for Inhibitors of Influenza NS1 Protein Function | AID 2326, 2010 | 270,000 compounds, 0.4% hits | Potency, µM (highest dose often 46.1 µM), for the others: top-dose activity, positive = more growth; further: potency means the concentration at half of the fitted maximal effect; actives are rising curves; nearly all actives have a fitted effect of over 50% in size
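A cell-based growth assay was used: compounds that relieve NS1-induced slow growth of budding yeast raise OD600. Assay medium was yeast nitrogen base with ammonium sulphate and -URA supplement, pH 6.0, with 2% galactose.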
Flu NS1 inh: Assay for Inhibitors of Influenza NS1 Protein Function: Hit Validation | shares compounds with NS1 inh | influenza NS1 function cell assay, 15-point titration | activity change, negative = inhibition, % at 32.9 µM | 1,400 tested, under 10 active; further: 0% is about no effect
Flu PR8 replic: Assay for Inhibitors of Influenza NS1 Protein Function: Influenza virus replication assay in MDCK cells infected with virus A/PR/8/34. shares compounds with NS1 inh. MDCK infected influenza A/PR/8/34, virus titer TCID50; stronger effect = lower value. virus titer (log TCID50), log10 TCID50 at 5 µM. 95 compounds, 30% hits. AID 504647, 2011; call rule not given here
* hit, by the source's call; u = inconclusive; x = no result given; [ ] = remark or other dose. Most compounds without a hit are left out; they make up all but 9.5% or so of the library. Unless noted, the call rests on the fitted dose curve.

SMILES	Pf growth 96h	RE007 growth inh	Pf growth 48h	SARS PLP yeast	NS1 inh	Flu NS1 inh	others
COc1ccccc1NC(=O)CC(=O)CSc1nnc(-c2ccc(C)cc2)n1-c1ccccc1	27%	x	-24%	10%	14µM*	8
O=S(=O)(Nc1ccc(O)c(Sc2nc3ccccc3s2)c1)c1cccc2ccccc12	u	6%	-4%	u	20µM*	-10
CC(C)(C)OC(=O)N1CCC(C(=O)Nc2ccc3c(c2)CCC3)CC1	182%	-2%	88%	-1%	x	x
CSc1nc(N(C)NC(=O)c2ccccc2)c2ccccc2n1	u	13%	u	-3%	-3%	x
CC(C)(C)C(=O)Nc1ccc(C(=O)Nc2cccc(Oc3ccc(C(=O)O)c(C(=O)O)c3)c2)cc1	-23%	-1%	2%	-3%	11µM*	29
COC(=O)c1c(NC(=O)CN2C(=O)c3ccccc3C2=O)sc(Cc2ccc3c(c2)OCO3)c1C	-9%	7%	11%	3%	10µM*	-37
COc1cccc(=O)c2c(C)n(-c3cc(C)cc(C)c3)c(C)c12	2.6µM*	-16%	3.3µM*	-15%	2%	x
O=C(C1CCCN(S(=O)(=O)c2cccc3nonc23)C1)N1CCC(Cc2ccccc2)CC1 (stereo not drawn)	3%	5%	u	x	10µM*	-33
COc1cc(Cl)cc(C(c2c(C(=O)O)[nH]c3ccccc23)c2c(C(=O)O)[nH]c3ccccc23)c1O	u	2%	4%	0%	2.5µM*	19
CC(=O)Nc1ccc(-c2cc(-c3ccc(NC(C)=O)cc3)nc(-c3ccccc3)n2)cc1	u	-3%	7%	-14%	3%	x
Cc1cccc(C(=O)NC2CCN(S(=O)(=O)c3ccccc3F)CC2)c1	-11%	-2%	u	6%	u	x
O=C(CSc1nc2ccccc2c(=O)n1CC1CCCO1)NCCc1ccccc1 (stereo not drawn)	u	6%	-13%	3%	20%	x
CC1Cc2nc(SCC(=O)Nc3ccc4c(c3)OCO4)n(Cc3ccccc3)c(=O)c2S1 (stereo not drawn)	-5%	-2%	2.3µM*	14%	11µM*	31
CCOC(=O)C1=C(COC(=O)C2CC(=O)N(c3ccccc3CC)C2)NC(=O)NC1C (stereo not drawn)	x	-4%	x	x	x	x
CC(=O)Nc1ccc(NC(=S)NC(=O)/C=C/c2ccc(Cl)cc2)cc1	5%	-13%	2%	1%	x	x
Cc1cccc(NC(=O)C2CCCN(c3nc(C)cc(C)n3)C2)c1 (stereo not drawn)	10%	-6%	-1%	-1%	8.9µM*	1
COc1cccc(C(NC(C)=O)c2nc(-c3ccncc3)cs2)c1 (stereo not drawn)	x	-4%[18.4 µM]	x	x	x	x
CC(=O)N1CCN=C1SCc1ccccc1F	-59%	9%	1%	2%	1.3µM*	5
CCOC(=O)C1=C(C)Nc2nc(SCC(=O)OC)nn2C1c1cc(F)cc(F)c1 (stereo not drawn)	u	3%	u	2%	-13%	x
NS(=O)(=O)c1ccc(CCNc2ccn3nc(-c4ccc(OCCN5CCOCC5)cc4)cc3n2)cc1	x	-13%	x	x	x	x
CC1=CC(C)(C)NC(=S)N1c1cccc2cc(S(=O)(=O)O)ccc12	35%	x	34%	4%	3%	x
N#CCCN(C(=O)COC(=O)c1cc(=O)c2ccccc2o1)c1ccccc1	u	8%	-20%	4%	x	x
Cc1c(C(=O)OCC(=O)NCc2ccco2)cccc1[N+](=O)[O-]	-5%	-6%	-12%	0%	x	x
CC(=O)Nc1ccc(SCC(=O)N2CCN(S(=O)(=O)c3ccccc3)CC2)cc1	-10%	3%	-12%	6%	-4%	x
N#CCC(CNc1ncc(C(F)(F)F)cc1Cl)OC(=O)c1ccc(Cl)cc1Cl (stereo not drawn)	2.3µM*	-6%	2.9µM*	-16%	-14%	x
SMILES	Pf growth 96h	RE007 growth inh	Pf growth 48h	SARS PLP yeast	NS1 inh	Flu NS1 inh	others
CCCCn1c(N)c(N(CCOC)C(=O)CSc2nnc(-c3ccco3)n2CC)c(=O)[nH]c1=O	x	-7%	x	5%	x	x
Cc1ccc(C)c2nc3sc(C(=O)O)cc3cc12	47%	-12%	41%	-1%	u	x
CN(N=O)c1cc(O)ccc1O	x	x	x	x	18µM*	u
Cc1c(C(c2ccc(Br)cc2)c2c(C)n(C)n(-c3ccccc3)c2=O)c(=O)n(-c2ccccc2)n1C	20%	0%	0%	-3%	-5%	x
COc1ccc(C)cc1NC(=O)C(Sc1nnnn1C)c1ccccc1 (stereo not drawn)	24%	3%	-23%	0%	-4%	x
CN(CC(=O)NCc1ccccn1)S(=O)(=O)c1cc(Cl)ccc1Cl	45%	-1%	-3%	x	x	x
CCc1ccc(/C=C2\CN(CC)Cc3c2nc2ccccc2c3C(=O)O)cc1	u	4%	u	1%	3.5µM*	-15
O=C(Nc1cccc(Cl)c1)c1ccc(NCCCN2CCOCC2)c([N+](=O)[O-])c1	134%	17%	u	5%	0%	x
Cc1cc(Nc2ccc(F)cc2)n2nc(C)nc2n1	u	4%	x	-1%	-8%	x
Cn1cnnc1SCC(=O)Nc1ccccc1Sc1ccccc1	u	-9%	-22%	11%	0.89µM*	-1
CCCCC/C=C\C/C=C\C/C=C\C/C=C\CCCC(=O)NCC(=O)O	-2%	x	-4%[2.67 µM]	x	18µM*	12
CCOC(=O)c1ccc(N2C(=O)c3n[nH]c(C)c3C2c2ccc(OC)cc2OC)cc1 (stereo not drawn)	12µM*	14%	u	10%	5µM*	-9
CCc1ccccc1NC(=O)CNC(=O)CCc1nc2sc3c(c2c(=O)[nH]1)CCCC3	3%	21%	5%	1%	x	x
Cc1cc(C)nc(OC(C(=O)O)C(OCC(C)C)(c2ccccc2)c2ccccc2)n1 (stereo not drawn)	-6%	6%	7%	-4%	6.3µM*	32
O=C(OCCc1cc2ccccc2c(=O)o1)N1CCOCC1	22%	1%	33%	2%	x	x
CCOc1cc(N2CCOCC2)c(OCC)cc1NC(=O)Cc1cccc2ccccc12	u	1%	x	17%	13µM*	-3
Cc1cc(N2C(=O)C(O)=C(C(=O)c3cc4ccccc4o3)C2c2cccc(Br)c2)no1 (stereo not drawn)	u	-17%	u	30%	2%	x
Cn1c(SCC(=O)Nc2cccc3ccccc23)nc(O)cc1=O	u	12%	10µM*	4%	3.5µM*	24
Oc1c(C(c2ccccc2)N2CCCCC2)sc2ncnn12 (stereo not drawn)	u	-10%	u	1%	u	1

Screening results deposited in PubChem BioAssay by National Center for Advancing Translational Sciences (NCATS).
